Test results from PubChem BioAssay (NCATS).
Where “and” joins values, the source holds several entries; their conditions need not be identical. Equal entries are not always repeated. Inconclusive results are not listed. A number with no mark means an inactive call. Calls of active or inactive are those of the source. The call rests on the fitted dose curve; in most records, active means well fitted inhibition curve with a large enough effect; inconclusive means small, poorly fitted or top-dose-only effect; inactive means flat fitted curve, though single readings scatter.

tested on: CRL-7250; assay: Cytotoxic Profiling of Annotated Libraries Using Quantitative High-Throughput Screening (AID 1296008); details: Five cell lines viability, CellTiter-Glo ATP luminescence, 48-72 h; max response: stronger effect = lower value; further: nearly all actives have a fitted effect of over 60% in size
Method in brief: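 Cells exposed to compounds for 48 or 72 hr at 37 degrees Celsius. Viability read as ATP-coupled luminescence with CellTiter-Glo after 10 min at room temperature.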
On the % scale 0 is the no-effect control and ±100 the full control effect; potency means the concentration at half of the fitted maximal effect.

How did the Potency turn out when `Cc1ccc(C(=O)Nc2cccc(C(F)(F)F)c2)cc1-c1ccc2nc(NCCN3CCOCC3)ncc2c1` was run?
The Potency was 4.18 µM (active) and 7.31 µM (active).

For `COc1cccc(-c2ccc(NC(=O)C3=C(C(=O)O)CCC3)c(F)c2)c1`, which max response is on record?
Its max response is -3.86% and -6.53%.

For `CNC(=O)CN1CCC(Oc2cc3c(Nc4cccc(Cl)c4F)ncnc3cc2OC)CC1`, which max response is on record?
Its max response is -5.68% and -4.5%.

With `COc1ccc(F)c(F)c1C(=O)c1cnc(NC2CCN(S(C)(=O)=O)CC2)nc1N` as the compound, how does the Potency read?
Its Potency is 2.35 µM (active) and 3.66 µM (active).

Which Potency does the source give for `CN1CCN(Cc2ccc(NC(=O)Nc3ccc(Oc4cc(NC(=O)C5CC5)ncn4)cc3)cc2C(F)(F)F)CC1` here?
The Potency was 418 nM (active) and 1.3 µM (active).

`O=C(C=Cc1c(C(=O)O)[nH]c2cc(Cl)cc(Cl)c12)Nc1ccccc1` was tested. Which outcome did it give?
The outcome was “inactive”.

`COc1cc2c(Nc3ccc(NC(=O)c4ccccc4)cc3)ncnc2cc1OCCCN1CCOCC1` was tested. Which max response did it give?
The max response was 5%.

Which Potency does the source give for `COc1cc2c(cc1-c1c(C)noc1C)ncc1[nH]c(=O)n([C@H](C)c3ccccn3)c12` here?
The Potency was 3.26 µM (active).

Which max response does the source give for `COc1cc(-c2nn(C3CCC(N4CCN(C(C)=O)CC4)CC3)c3ncnc(N)c23)ccc1NC(=O)c1cc2ccccc2n1C` (stereo unspecified) here?
Its max response is -38.4%.

With `CS(=O)(=O)N1CCN(Cc2cc3nc(-c4cccc5[nH]ncc45)nc(N4CCOCC4)c3s2)CC1` as the compound, how does the Potency read?
Its Potency is 1.05 µM (active) and 1.64 µM (active).

How did the outcome turn out when `CC(C)(C)c1cc(C(C)(C)C)c(NC(=O)c2c[nH]c3ccccc3c2=O)cc1O` was run?
Its outcome is “inactive”.
